# In the library only some 2.9% were active in any assay of this set; here they are far more common.
# CF NFkB inh: inhibitors of cystic fibrosis induced NF-kB. hit rate 0.86% among 360,000. KKLEB NF-kB-GFP reporter, PAF-induced, GFP fluorescence overnight. inhibition, % at 5 µM;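 active means at least 50% inhibition at 5 µM, scaled per plate between neutral and stimulator controls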;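 further: PAF is a Pseudomonas aeruginosa culture filtrate used as stimulus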
# Shn3 3UTR inh: inhibitors of Schnurri-3 3'UTR reporter in osteoblasts. Clone20 osteoblast Shn3 3'UTR firefly luciferase, 24 h. inhibition, % at 12.5 µM. hit rate 0.52% among 360,000;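 active means mean inhibition of at least 75% with every replicate also reaching 75%; inconclusive means mean inhibition at least 75% but some replicate below; inactive means mean inhibition below 75%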
# KKLEB tox: CF airway cell cytotoxicity counter-screen; hit rate 0.36% among 360,000; KKLEB CF airway cells viability, ATPlite luminescence, overnight; hits give low values; cells stimulated with P. aeruginosa culture filtrate; activity change (cytotoxicity), % at 5 µM; AID 602141;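 active means corrected activity change at or below -50% at 5 µM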
# Peg3 prom inh-1: inhibitors of Peg3 promoter. AID 588405. HeLa PEG-Prom luciferase reporter, luminescence, overnight. inhibition, % at 20 µM. hit rate 1.7% among 360,000;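 active means inhibition of at least 50% at 20 µM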
# EBV LMP1 NFkB: reduces LMP1-driven NF-kappaB luciferase signal; hit rate 0.69% among 350,000; LMP1-induced NF-kappaB luciferase reporter cells, luminescence; inhibition, % at 12.5 µM; AID 504558; in the data active means inhibition above about 41%; inconclusive means no clear call, values can overlap the other calls
# TRPM1 prom inh: reduces MITF-dependent TRPM1 promoter luciferase signal; AID 488899; hit rate 0.83% among 330,000; SK-MEL-5 TRPM1 promoter luciferase, 24 h; inhibition, % at 12.5 µM;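 active means mean inhibition across replicates of 60% or more, whatever share of single replicates reaches that level; inconclusive means some that reach 60%, reason not given; inactive means mean inhibition across replicates below 60%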
# Peg3 prom inh-2: confirmation of Peg3 promoter inhibitors; HeLa PEG-Prom luciferase reporter, luminescence, overnight; hit rate 84% among 1,300; inhibition, % at 20 µM; shares compounds with Peg3 prom inh-1;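 active means at 20 µM dose, 40% or more inhibition averaged across four replicates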
# A number is an active result; – = inactive; ? = inconclusive; · = no result shown.
SMILES,CF NFkB inh,Shn3 3UTR inh,KKLEB tox,Peg3 prom inh-1,EBV LMP1 NFkB,TRPM1 prom inh,Peg3 prom inh-2
CC(C)=CCOc1ccc2c(C)c(CCC(=O)N3C[C@H]4C[C@@H](C3)c3cccc(=O)n3C4)c(=O)oc2c1C,–,–,–,–,·,·,·
Cc1ccc(S(=O)(=O)N(C)C)cc1NC(=O)c1cncc(Br)c1,–,–,–,54.7,–,–,69.2
Cc1ccc(S(=O)(=O)N2CCN(CCc3ccccc3)CC2)c(C)c1,–,–,–,–,–,–,·
CCCN1C/C(=C/c2cccc([N+](=O)[O-])c2)C(=O)/C(=C/c2cccc([N+](=O)[O-])c2)C1,95,–,-88,111,88,100,71
C=CCn1c(C)cc(C(=O)CN2C(=O)c3ccccc3S2(=O)=O)c1C,–,91.0,–,93.5,86.8,94.1,95.8
Cc1cc(C(=O)CN2C(=O)c3ccccc3S2(=O)=O)c(C)n1C(C)C,–,–,–,68.1,70.4,–,74.1
Cc1ccc2[nH]c3c(c2c1)CCCC3NC(=O)CCl (centres undefined),62.2,–,-64.6,82.4,87.2,–,88.8
CN(C)CCNC(=O)c1cccc2nc3cccc(F)c3nc12,–,91,–,105,–,77,98
CC(=O)Nc1ccc(S(=O)(=O)N(Cc2cccnc2)Cc2cc3ccccc3[nH]c2=O)cc1,81,–,–,56,–,–,46
CC(=O)Nc1ccc(Nc2nc(C)c([N+](=O)[O-])c(Nc3ccccc3)n2)cc1,–,–,–,63.9,–,–,56.1
CCCCN(C(=O)COc1ccc(F)cc1)c1c(N)n(CC(C)C)c(=O)[nH]c1=O,–,–,–,–,–,·,·
CCOC(=O)c1c(C)n(C)c2ccc(O)c(CN3CCN(C)CC3)c12,–,–,–,–,–,–,·
CCC(C)Sc1ccc(-c2nc3ccccn3c2NCc2ccccc2)cc1OC (centres undefined),–,–,–,93.1,–,–,97.1
O=C(NCc1cccnc1)c1cccc(S(=O)(=O)Nc2cccc(Cl)c2)c1,–,–,–,–,–,–,·
CC(=O)c1c(C)[nH]c(C(=O)OCC(=O)N2CCN(c3ccccc3)CC2)c1C,–,–,–,–,–,·,·
CN(Cc1ccccc1)C(=O)c1ccc(Nc2nc(C(N)Cc3ccccc3)cs2)nc1 (centres undefined),–,–,–,92.7,·,·,89.9
CN1CCN(CCNC(=O)c2ccc3nc(-c4ccc(F)cc4)c(-c4ccc(F)cc4)nc3c2)CC1,–,–,–,74,–,89,90
CSc1ccccc1OCc1cc(C(=O)N2CCC(Oc3cccnc3)CC2)no1,–,–,–,–,–,–,·
Oc1ccc(C[C@H]2CNCCN2CCc2cc(C(F)(F)F)cc(C(F)(F)F)c2)cc1,–,–,–,58,–,–,82
Cc1ccc(C2(CCNCc3ccc(N(C)C)cc3)CCOC(C(C)C)C2)cc1 (centres undefined),–,–,–,56.3,–,–,62.9
COc1ccc(-c2cc(-c3nnc(COC(=O)c4ccc(O)cc4)o3)c3ccccc3n2)cc1OC,–,–,–,52,–,–,–
CCCCn1nnnc1C(c1ccc(OC)cc1)N1CCN(C/C=C/c2ccccc2)CC1 (centres undefined),–,–,–,–,·,·,·
O=C(/C=C/[C@H]1O[C@@H](n2cnc3c(NC(=O)c4ccccc4)ncnc32)[C@H](O)[C@@H]1O)NCC1CCCCC1,–,–,–,–,·,·,·
C(=NNc1nnn(Cc2ccccc2)n1)c1ccccc1,–,–,–,–,–,·,·
COc1cccc(C(c2nnnn2CCc2ccccc2)N2CCN(c3ccccc3)CC2)c1OC (centres undefined),–,–,–,51.2,–,–,–
SMILES,CF NFkB inh,Shn3 3UTR inh,KKLEB tox,Peg3 prom inh-1,EBV LMP1 NFkB,TRPM1 prom inh,Peg3 prom inh-2
Clc1cccc(-c2nc(-c3ccccn3)no2)c1,–,–,–,62,51,64,52
CCc1ccc(C(=O)Nc2nc3ccccc3[nH]2)cc1,–,–,-69,77,69,?,67
COc1cccc(C(=O)Nc2cc(C)on2)c1,–,–,–,–,–,·,·
C[C@H]1Cn2cnc(C(=O)NCc3ccc(CNC(=O)OC(C)(C)C)cc3)c2C(=O)N1,–,–,–,–,–,·,·
Cn1c(=O)c2c(ncn2CC(=O)OCCCC(=O)c2ccc(Br)cc2)n(C)c1=O,–,–,–,–,–,–,·
O=C(NCC1COc2ccccc2O1)c1cccc(S(=O)(=O)N2CCN(c3ccccc3)CC2)c1 (centres undefined),–,–,–,–,–,–,·

# High-throughput results as filed in PubChem BioAssay.
